Screening results as filed in PubChem.
RGS8-Gao: regulators of human RGS8-Galphao interaction. P09471. multiplexed bead flow cytometry, RGS8-Galphao binding; actives lie on both sides. response (percent of control binding), % at 10 µM. actives 0.34% (n = 220,000); in the data active = response below about 60% or above about 140%; inactive = in between;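 also: Galphao activated as the GDP aluminium fluoride complex binding bead-coupled RGS8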
Target sequence (P09471 whole entry, looked up): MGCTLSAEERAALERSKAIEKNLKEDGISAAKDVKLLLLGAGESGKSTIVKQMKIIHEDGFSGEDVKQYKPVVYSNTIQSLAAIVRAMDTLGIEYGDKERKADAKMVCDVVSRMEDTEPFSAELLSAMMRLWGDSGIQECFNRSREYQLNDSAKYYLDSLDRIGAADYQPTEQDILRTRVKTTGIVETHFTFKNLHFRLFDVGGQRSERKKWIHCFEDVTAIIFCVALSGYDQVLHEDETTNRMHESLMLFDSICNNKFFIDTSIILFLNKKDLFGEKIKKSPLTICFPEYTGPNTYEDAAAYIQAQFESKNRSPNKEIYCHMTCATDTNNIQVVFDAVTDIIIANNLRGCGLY
RGS4-Gao reg: modulates binding of RGS4 to human Galphao; P09471; binding response (% of control), % at 10 µM; actives 0.33% (n = 220,000); Multiplexed bead flow cytometry; actives lie on both sides; in the data active = binding response below about 49% or above about 150%; inactive = in between;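 also: fluorescent Galphao activated with aluminum fluoride binding bead-coupled RGS4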
Avidin fluor: avidin bead compound fluorescence profile; actives 0.38% (n = 220,000); Avidin beads, compound fluorescence 488/530 nm, flow cytometry; hits give high values; fluorescence (KMESF) at 10 µM; in the data active = fluorescence above about 47
RGS16-Gao: modulates binding between human RGS16 and Galphao | O15492+P09471 | actives 0.38% (n = 220,000) | binding response (% of control), % at 10 µM | bead-based flow cytometry RGS16-Galphao binding, fluorescence; actives lie on both sides;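 also: Galphao activated by GDP with aluminum fluoride before binding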
Target sequence (O15492 whole entry, looked up): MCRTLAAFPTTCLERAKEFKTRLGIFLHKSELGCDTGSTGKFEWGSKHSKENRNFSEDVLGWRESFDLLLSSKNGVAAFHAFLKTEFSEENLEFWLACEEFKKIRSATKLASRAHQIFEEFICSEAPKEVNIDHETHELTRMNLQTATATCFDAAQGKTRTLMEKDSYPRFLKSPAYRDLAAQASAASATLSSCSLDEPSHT
Target sequence (P09471 whole entry, looked up): as the sequence (P09471 whole entry, looked up) above
GSH fluor: compound fluoresces at 488/530 nm on GSH beads; GSH beads flow cytometry, compound fluorescence 488/530 nm; hits give high values; fluorescence (KMESF) at 10 µM; actives 0.25% (n = 190,000); in the data active = fluorescence above about 89;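 also: glutathione beads carrying GST-tagged Bcl family fusion proteins plus one bare bead set; values are compound well signal with DMSO vehicle wells as background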
RGS7-Gao reg: regulators of human RGS7-Galphao interaction; actives 0.35% (n = 220,000); AID 1439; Multiplexed bead flow cytometry, RGS7-Galphao binding; actives lie on both sides; binding response (% of control), % at 10 µM; in the data active = binding response below about 49% or above about 150%; inconclusive = no clear call, values can overlap the other calls; inactive = in between;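 also: fluorescent Galphao held in activated GDP-AlF4 state binding bead-coupled RGS7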
RGS4-Gao HTS: regulators of human RGS4-Galphao interaction. shares compounds with RGS16-Gao. multiplexed bead flow cytometry, RGS–Galpha-o binding. RGS4–Galpha-o binding response, % at 10 µM. actives 99% (n = 1,600). AID 1504;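 also: fluorescently labeled Galpha-o bound to GDP with aluminium fluoride binding biotinylated RGS beads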
Biotin-avidin: biotin-avidin bead binding disruption counter-screen | inhibition, % at 10 µM | streptavidin beads, fluorescein-biotin binding, flow cytometry | AID 1783 | 1,700 tested, under 10 active | shares compounds with RGS16-Gao;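 active = inhibition above 50%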;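 also: median green fluorescence of gated singlet beads compared with DMSO control wells; 0% = DMSO wells and 100% = complete loss of bead fluorescence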
RGS8-Gao single: RGS8-Galphao interaction regulation, single point confirmation; shares compounds with RGS16-Gao; bead-based flow cytometry RGS8-Galphao binding, fluorescence; actives lie on both sides; binding response (% of control), % at 10 µM; actives 3% (n = 1,700); in the data active = binding response below about 72% or above about 130%; inactive = in between;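 also: Galphao activated as GDP AlF4 complex before binding bead RGS8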
RGS7-Gao confirm: confirmation of regulators of human RGS7-Galphao interaction. shares compounds with RGS16-Gao. bead-based flow cytometry RGS7-Galphao binding; actives lie on both sides. response (percent of control binding), % at 10 µM. actives 7.8% (n = 1,700); in the data active = response below about 75% or above about 130%; inactive = in between;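 also: fluorescent Galphao activated with GDP and aluminum fluoride binding bead-coupled RGS7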
RGS16-Gao conf: confirmation of regulators of human RGS16-Galphao interaction; shares compounds with RGS16-Gao; bead-based flow cytometry, RGS16-Galphao binding; actives lie on both sides; response (% of control binding), % at 10 µM; actives 4% (n = 1,700); in the data active = response below about 74% or above about 130%; inactive = in between;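 also: Galphao activated as the GDP aluminium fluoride complex binding bead-coupled RGS16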
RGS4-Gao single: RGS4-Galphao interaction regulation, single point confirmation; shares compounds with RGS16-Gao; binding response (% of control), % at 10 µM; actives 4% (n = 1,700); RGS4-Galphao binding, multiplexed bead flow cytometry; actives lie on both sides; in the data active = binding response below about 74% or above about 130%; inactive = in between
RGS19-Gao single: confirmation of regulators of human RGS19-Galphao interaction; shares compounds with RGS16-Gao; bead-based flow cytometry RGS19-Galphao binding; actives lie on both sides; response (percent of control binding), % at 10 µM; actives 5% (n = 1,700); AID 1841; in the data active = response below about 50% or above about 160%; inactive = in between;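 also: 100% = no compound control and 0% = blank background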
* hit, by the source's call; ? = inconclusive; · = not tested or not shown; [ ] = dose if it differs, or a comment. The list is not random: actives were taken first. Their share in the collection is about 1.2%. Unless noted, no rule for the calls is given here.

SMILES	RGS8-Gao	RGS4-Gao reg	Avidin fluor	RGS16-Gao	GSH fluor	RGS7-Gao reg	Biotin-avidin	RGS8-Gao single	RGS7-Gao confirm	RGS16-Gao conf	RGS4-Gao single	RGS19-Gao single	others
CC1CCCC(NC(=O)CCCn2c(=O)[nH]c3cc(Cl)ccc3c2=O)C1C (configuration not stated)	110	212*[activator]	100*	204*[activator]	36	176*[activator]	1	105	102	105	104	107
COc1cccc(NC(=O)N2CCOCC2)c1	101	99	37	103	11	97	·	·	·	·	·	·
CCc1cc2ccccc2nc1SCC(=O)Nc1cc(C)on1	108	106	12	116	25	105	·	·	·	·	·	·
CCOc1ccc(N2C(=O)CC(NCCNc3ccc(C(=O)c4cccs4)cc3)C2=O)cc1 (configuration not stated)	107	101	10	114	21	100	·	·	·	·	·	·
COc1ccc(OC)c(S(=O)(=O)N2CCC(C(=O)N(C)Cc3ccccc3)CC2)c1	99	84	10	91	·	?	·	·	·	·	·	·
COc1cccc(CN2CCN(Cc3ccc(O)cc3)CC2CCO)c1 (configuration not stated)	101	102	9	102	12	100	·	·	·	·	·	·
COC(=O)c1ccccc1NC(=O)c1ccc2c(c1)OCCO2	131	134	15	231*[activator]	52	137	1	98	94	97	100	87	RGS4-Gao HTS=134*
N#CC(C(=O)OC1CCCCC1)c1nc2ccccc2nc1N1CCOCC1 (configuration not stated)	96	119	110*	106	4	171*[activator]	·	·	·	·	·	·	RGS4-Gao HTS=119*
CC1CC2=C(C(=O)O1)C(C)Nc1ccccc1N2 (configuration not stated)	85	86	8	22*	15	87	-1	102	99	102	101	83	RGS4-Gao HTS=86*
Cc1ccc(C(=O)NCC(=O)OC(C)C(=O)Nc2ccc(N(C)C)cc2)s1 (configuration not stated)	99	101	8	100	11	101	·	·	·	·	·	·
CCOCCCNC(C(=O)Nc1ccc(OC)c(Cl)c1)c1ccccc1 (configuration not stated)	108	109	10	109	11	?	·	·	·	·	·	·
CCCCn1c(=S)[nH]c2c(oc3ccc(Cl)cc32)c1=O	5.1*	-5.2*	-3	-19*	21	7.1*	-2	106	108	105	101	109
O=c1cc(-c2ccccc2Cl)oc2ccc([N+](=O)[O-])c(O)c12	101	96	11	103	19	96	·	·	·	·	·	·
O=C(O)/C=C\c1ccccc1Oc1ccc(F)cc1	100	127	89*	101	70	167*[activator]	1	103	86	98	97	98	RGS4-Gao HTS=127*
O=C1/C(=C/C=C/c2ccccc2)Oc2c1ccc(O)c2CN1CCN(CCO)CC1	97	85	7	85	·	?	·	·	·	·	·	·
CC(=O)Nc1ccc(OC(=O)c2cc3cc(Br)ccc3oc2=O)cc1	103	102	12	101	9	96	·	·	·	·	·	·
C/C(=N\NC(=O)Cc1cccn1C)c1ccc2ccccc2c1	36*	68	1	53	9	36*	1	102	101	103	103	126	RGS4-Gao HTS=68*
CCO[C@H]1OC(C(=O)Nc2ccccc2)=C[C@@H](c2cn(C(C)=O)c3ccccc23)[C@@H]1CCCO	105	104	6	106	20	106	·	·	·	·	·	·
Cc1ccc(CSCCC(=O)NCCc2ccc(Cl)cc2)cc1	112	188*[activator]	121*	212	17	212*[activator]	2	95	95	95	97	87
Cc1ccc(NC(=S)NN(C)c2cc(C)nc(C)n2)cc1	103	105	16	106	17	99	·	·	·	·	·	·
Cc1ccc2cc(CCNS(=O)(=O)c3ccc(F)cc3)c(=O)[nH]c2c1C	60*	55	4	50	19	46*	0	99	93	97	97	102	RGS4-Gao HTS=55*
Cc1ccc(NC(=O)c2cccc(OCc3c(C)noc3C)c2)cc1	103	100	8	103	10	99	·	·	·	·	·	·
CCC(C)NC(=S)N(CCc1ccccc1)Cc1cc2cc(OC)c(OC)cc2[nH]c1=O (configuration not stated)	106	104	6	109	13	102	·	·	·	·	·	·
CCn1nnc(NC(=O)CSc2ccc(Cl)cc2)n1	·	·	·	·	34	·	0	97	90	100	93	114
C/C=C(\C)C(=O)NCCN1C2=NC[C@H](Cc3ccccc3)N2C[C@H]1Cc1ccc(O)cc1	24*	34*	0	19*	20	20*	-2	103	104	99	99	112
SMILES	RGS8-Gao	RGS4-Gao reg	Avidin fluor	RGS16-Gao	GSH fluor	RGS7-Gao reg	Biotin-avidin	RGS8-Gao single	RGS7-Gao confirm	RGS16-Gao conf	RGS4-Gao single	RGS19-Gao single	others
CCCc1cc(-n2ccnc2)n2c(nc3ccccc32)c1C#N	119	162*[activator]	84*	192*[activator]	150*	151*[activator]	7	101	119	110	111	138
Cc1ccc(-c2sc(C)nc2CC(=O)O)cc1	101	100	15	104	33	96	·	·	·	·	·	·
Cc1ccc(S(=O)(=O)Nc2c(C)nn(C)c2C)cc1	75	66	9	-95*	19	84	2	102	93	105	99	110	RGS4-Gao HTS=66*
C/C(=N/NC(=O)c1cccs1)c1cccc(NC(=O)C2CC2)c1	100	97	·	95	7	97	·	·	·	·	·	·
CCC(OC(=O)C1=Cc2ccccc2OC1)C(=O)NC1CCCC1 (configuration not stated)	·	·	·	·	18	·	0	101	104	102	101	101
CC(C)(C)OC(=O)N1CCC(c2cc(=O)n3[nH]cc(C(=O)Nc4ccc(F)c(Cl)c4)c3n2)CC1	99	101	7	99	·	?	·	·	·	·	·	·
